Data reported in PubChem BioAssay (NCATS).
Records with an inconclusive call do not appear. Active and inactive are the calls of the source. Unless noted, calls come from the whole dose curve; as a rule, active = well fitted curve in the direction sought with a large enough effect; inconclusive = small, poorly fitted or top-dose-only effect, or another doubt; inactive = no such curve, though single readings can be large; an effect the other way counts as inactive or inconclusive.

What was measured:
[1] = biological target: ATP-dependent DNA helicase Q1 (Homo sapiens) (UniProt P46063); assay: qHTS Validation Assay for Inhibitors of RecQ-Like Dna Helicase 1 (RECQ1) (AID 2353)
Chain of ATP-dependent DNA helicase Q1 (Homo sapiens) (P46063 whole entry, looked up): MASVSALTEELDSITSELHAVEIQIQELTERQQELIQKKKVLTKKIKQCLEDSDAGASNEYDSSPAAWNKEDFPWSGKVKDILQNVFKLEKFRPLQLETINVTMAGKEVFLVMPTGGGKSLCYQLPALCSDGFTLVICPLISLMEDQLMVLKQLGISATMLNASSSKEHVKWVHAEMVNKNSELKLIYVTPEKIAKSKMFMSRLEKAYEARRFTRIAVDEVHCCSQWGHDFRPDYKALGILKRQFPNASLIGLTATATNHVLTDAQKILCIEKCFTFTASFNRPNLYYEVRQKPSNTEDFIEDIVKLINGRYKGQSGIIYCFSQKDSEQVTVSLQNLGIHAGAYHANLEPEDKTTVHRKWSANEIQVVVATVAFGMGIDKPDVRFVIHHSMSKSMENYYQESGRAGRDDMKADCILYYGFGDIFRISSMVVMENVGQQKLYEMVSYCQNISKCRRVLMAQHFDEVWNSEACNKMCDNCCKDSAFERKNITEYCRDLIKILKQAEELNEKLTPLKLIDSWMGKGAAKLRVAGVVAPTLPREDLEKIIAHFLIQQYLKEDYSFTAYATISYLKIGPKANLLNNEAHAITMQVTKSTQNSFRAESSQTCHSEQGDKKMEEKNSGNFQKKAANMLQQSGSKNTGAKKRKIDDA
Outline: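 50 nM RECQ1T1 preincubated 15 min with compound in Tris pH 8.0 buffer with MgCl2, DTT, Tween-20 and 2.5 ug/ml poly(dI-dC); started with 200 nM TAMRA/BHQ-2 forked duplex and 2 mM ATP. Unwinding read as fluorescence (525/598 nm), two reads 2 h apart.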

[2] = biological target: RecQ-like DNA helicase BLM (Homo sapiens) (UniProt P54132); assay: qHTS Validation Assay for Inhibitors of Bloom's syndrome helicase (BLM) (AID 2364)
Chain of RecQ-like DNA helicase BLM (Homo sapiens) (P54132 whole entry, looked up): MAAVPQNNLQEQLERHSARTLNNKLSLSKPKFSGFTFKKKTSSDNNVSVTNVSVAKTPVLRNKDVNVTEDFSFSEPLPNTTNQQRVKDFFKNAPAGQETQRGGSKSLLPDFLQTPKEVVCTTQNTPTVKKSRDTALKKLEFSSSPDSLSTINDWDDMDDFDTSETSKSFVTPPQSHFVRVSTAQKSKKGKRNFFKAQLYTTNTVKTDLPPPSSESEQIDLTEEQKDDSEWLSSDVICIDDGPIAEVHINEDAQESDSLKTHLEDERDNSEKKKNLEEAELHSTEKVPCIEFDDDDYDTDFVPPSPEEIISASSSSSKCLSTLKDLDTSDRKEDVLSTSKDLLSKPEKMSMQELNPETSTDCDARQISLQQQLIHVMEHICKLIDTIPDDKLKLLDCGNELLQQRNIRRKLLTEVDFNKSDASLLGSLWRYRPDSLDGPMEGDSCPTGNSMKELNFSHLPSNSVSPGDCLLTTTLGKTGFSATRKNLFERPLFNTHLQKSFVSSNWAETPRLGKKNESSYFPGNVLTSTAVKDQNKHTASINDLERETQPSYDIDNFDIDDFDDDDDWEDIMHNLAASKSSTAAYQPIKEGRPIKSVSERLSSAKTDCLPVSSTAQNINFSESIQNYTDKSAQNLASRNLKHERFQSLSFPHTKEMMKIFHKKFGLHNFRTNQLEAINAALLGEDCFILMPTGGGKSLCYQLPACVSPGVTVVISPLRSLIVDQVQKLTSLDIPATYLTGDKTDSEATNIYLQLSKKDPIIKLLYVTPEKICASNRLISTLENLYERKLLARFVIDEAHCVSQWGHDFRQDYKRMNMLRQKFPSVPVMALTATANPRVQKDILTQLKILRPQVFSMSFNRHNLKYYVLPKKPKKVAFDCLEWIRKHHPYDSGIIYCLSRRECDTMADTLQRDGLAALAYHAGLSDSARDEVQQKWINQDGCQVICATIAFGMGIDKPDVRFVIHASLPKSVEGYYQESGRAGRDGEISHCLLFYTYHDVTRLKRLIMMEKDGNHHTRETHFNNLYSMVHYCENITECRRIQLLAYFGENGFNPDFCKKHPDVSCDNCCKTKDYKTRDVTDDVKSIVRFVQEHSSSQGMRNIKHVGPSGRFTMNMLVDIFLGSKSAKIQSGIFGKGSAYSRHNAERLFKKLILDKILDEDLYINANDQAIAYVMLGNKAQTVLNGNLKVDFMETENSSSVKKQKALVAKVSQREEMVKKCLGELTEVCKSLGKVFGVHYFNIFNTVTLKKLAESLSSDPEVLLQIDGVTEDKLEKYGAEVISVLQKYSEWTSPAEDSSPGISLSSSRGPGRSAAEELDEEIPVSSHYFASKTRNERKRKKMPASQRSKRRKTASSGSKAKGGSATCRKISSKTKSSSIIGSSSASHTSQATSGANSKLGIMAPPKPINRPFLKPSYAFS
Outline: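 BLM 50 nM in 25 mM Tris-HCl pH 8.0, 5 mM NaCl, 2 mM MgCl2, 1 mM DTT, 0.01% Tween-20, 2.5 ug/ml poly(dI-dC); 15 min cpd preinc, RT. Start: 200 nM forked DNA + 2 mM ATP (final). TAMRA read, 2 reads 2 h apart.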

[3] = Quantitative high throughput screen for delayed death inhibitors of the malarial parasite plastid, 96 hour incubation (AID 488745); details: Plasmodium falciparum growth; note: potency is the fitted concentration of half-maximal effect; nearly all actives have a fitted effect of over 70% in size
Outline: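 Growth of reporter-bearing P. falciparum in red cells is measured after 96 h with compound, covering two erythrocytic cycles. Luminescence from the integrated luciferase serves as the growth signal.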

[4] = Quantitative high throughput screen for delayed death inhibitors of the malarial parasite plastid, 48 hour incubation (AID 488752); details: Plasmodium falciparum growth; note: potency is the fitted concentration of half-maximal effect; nearly all actives have a fitted effect of over 65% in size
Outline: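 One parasite generation (48 h, 37 C, 5% CO2) of luciferase-reporter P. falciparum in erythrocytes is run with test compound; decreased luminescence indicates inhibited growth.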

[5] = biological target: M-phase phosphoprotein 8 (Homo sapiens) (UniProt Q99549); assay: qHTS Validation Assay for Inhibitors for MPP8 Chromodomain Interactions with Methylated Histone Tails (AID 488949);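 note: AlphaScreen signal from MPP8 chromodomain bound to biotinylated H3K9me3 peptide; top concentration of the series differs between compounds; nearly all actives have a fitted effect of over 55% in size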
Chain of M-phase phosphoprotein 8 (Homo sapiens) (Q99549 whole entry, looked up): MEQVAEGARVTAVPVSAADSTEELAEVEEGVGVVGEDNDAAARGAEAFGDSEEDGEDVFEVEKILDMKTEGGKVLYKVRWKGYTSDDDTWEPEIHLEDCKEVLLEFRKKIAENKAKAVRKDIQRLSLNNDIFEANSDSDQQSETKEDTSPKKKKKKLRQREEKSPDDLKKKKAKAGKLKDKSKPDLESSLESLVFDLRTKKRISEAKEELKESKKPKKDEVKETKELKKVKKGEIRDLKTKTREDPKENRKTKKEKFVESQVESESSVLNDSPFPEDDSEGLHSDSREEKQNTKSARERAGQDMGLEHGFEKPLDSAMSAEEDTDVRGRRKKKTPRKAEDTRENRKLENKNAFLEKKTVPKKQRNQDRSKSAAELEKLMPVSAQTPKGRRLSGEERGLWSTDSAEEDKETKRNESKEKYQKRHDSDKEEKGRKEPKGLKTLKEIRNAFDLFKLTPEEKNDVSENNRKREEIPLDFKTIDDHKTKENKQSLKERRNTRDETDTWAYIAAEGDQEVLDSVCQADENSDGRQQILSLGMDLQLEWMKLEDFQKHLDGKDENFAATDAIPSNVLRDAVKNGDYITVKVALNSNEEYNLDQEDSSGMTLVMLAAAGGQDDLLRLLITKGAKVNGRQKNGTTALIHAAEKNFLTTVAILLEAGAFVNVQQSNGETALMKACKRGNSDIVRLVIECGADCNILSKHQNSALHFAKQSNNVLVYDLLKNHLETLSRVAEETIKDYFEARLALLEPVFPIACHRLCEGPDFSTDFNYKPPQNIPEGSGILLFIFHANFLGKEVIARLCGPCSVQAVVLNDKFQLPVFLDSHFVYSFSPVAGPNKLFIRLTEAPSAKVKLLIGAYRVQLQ
Outline: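 AlphaScreen proximity signal from streptavidin donor and Ni-chelate acceptor beads (10 ug/mL each) reported binding of MPP8 to trimethyl-K9 H3(1-18) peptide, both at 50 nM. The complex formed 30 min before a 30 min compound exposure at room temperature, in PBS pH 7.4.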

[6] = qHTS for differential inhibitors of proliferation of Plasmodium falciparum line Dd2 (AID 1882);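 note: compound exposure of 72 h on infected erythrocytes; nearly all actives have a fitted effect of over 65% in size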
Outline: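 SYBR Green I DNA fluorescence read-out, ex 485/em 535 nm. Signals were normalized to 0.29 uM artemisinin and DMSO wells, then corrected using vehicle-only plates flanking each stack. Parasite growth ran 72 h in erythrocytes before lysis.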

[7] = qHTS for differential inhibitors of proliferation of Plasmodium falciparum line W2 (AID 1883); details: Plasmodium falciparum W2 proliferation inhibition;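 note: potency is the fitted concentration of half-maximal effect; parasites grown with compound for 72 h before lysis and staining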
[8] = qHTS for differential inhibitors of proliferation of Plasmodium falciparum line HB3 (AID 1886);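 note: parasites grown with compound for 72 h before SYBR Green readout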
[9] = Cytometric Cell-Based qHTS for Inhibitors of the mTORC1 Signaling Pathway in MEF (Tsc2-/-, p53-/-) Cells (AID 2660);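 note: percent of cells above a phospho-rpS6 to PI ratio cutoff in each well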
Outline: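 Percent of cells positive for normalized phospho-S6 staining is reported, with the cutoff set from rapamycin (7.5 nM) versus DMSO wells. Tsc2-/-, p53-/- MEFs received compound for 24 hrs.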

[10] = High Content Imaging Cell-Based qHTS for Inhibitors of the mTORC1 Signaling Pathway in MEF (Tsc2-/-, p53-/-) Cells (AID 2666); details: at 38.3 µM (top of the series);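 note: percent of cells scored positive for phospho-rpS6 Ser235/236 immunostaining by imaging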
Outline: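 Read-out: % positive cells per well, with thresholds from highest- and lowest-signal wells, based on phospho-rpS6 (Ser235/236) intensity normalized to Hoechst nuclear stain. Cells: Tsc2-/-, p53-/- MEFs carrying empty vector; compound 24 hrs, 37 degree Celsius.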

[11] = High Content Imaging Cell-Based qHTS for Inhibitors of the mTORC1 Signaling Pathway in MEF Cells (AID 2667);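 note: Tsc2-/- p53-/- MEFs stably re-expressing wild-type Tsc2 exposed 24 h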
Outline: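 MEF (Tsc2-/-, p53-/-, WT Tsc2 re-expressed); cpd 24 h, 37 °C; PFA fix; Alexa-488 anti-p-rpS6 Ser235/236, PI, Hoechst; IN Cell imaging; Hoechst/Alexa-488 intensity ratio; % active cells, thresholds set from rapamycin and DMSO wells.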

[12] = Validation screen for small molecules that induce DNA re-replication in MCF 10A normal breast cells (AID 463097); note: nearly all actives have a fitted effect of over 60% in size
Outline: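 Read-out is Hoechst total nuclear intensity by fluorescence scanning imager, flagging increased high-DNA-content nuclei. Compounds were incubated with MCF 10A cells for 48 hr (37 C, 5% CO2) before 40 min staining.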

[13] = biological target: Ubiquitin carboxyl-terminal hydrolase 2 (Homo sapiens) (UniProt O75604); assay: qHTS Validation Assay for Inhibitors of Ubiquitin-specific Protease USP2a Using CHOP2 as the Reporter (AID 463106)
Outline: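 USP2 core (10nM final) was preincubated with compound for 30min at RT in 20mM Tris-HCl pH 8.0, 2mM CaCl2, 2mM beta-mercaptoethanol, 0.05% CHAPS. Ub-CHOP2 and reporter substrate (25nM each) were added, and fluorescence (Ex 485/Em 531nm) was read after 60min.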

[14] = biological target: DNA polymerase III PolC-type (Bacillus subtilis (strain 168)) (UniProt P13267); assay: qHTS Validation Assay for the Inhibitors of DNA Replication in Gram-Positive Bacteria (AID 485295);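 note: reconstituted holoenzyme with PolC plus beta clamp SSB and primase; PicoGreen fluorescence of double-stranded DNA made on primed circular M13 template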
Outline: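 Double-stranded DNA product detected by PicoGreen fluorescence after EDTA quench. Compound incubated with B. subtilis holoenzyme (PolC, beta subunit, SSB, primase) before substrate addition; primed replication of M13Gori with dNTPs and NTPs at room temperature; DMSO defines 0% inhibition.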

[15] = biological target: Tumor susceptibility gene 101 protein (Homo sapiens) (UniProt Q99816); assay: qHTS Validation Assay for Iinhibitors of HIV-1 Budding by Blocking the Interaction of PTAP/TSG101 (AID 485342; calls by dose curve)
Chain of Tumor susceptibility gene 101 protein (Homo sapiens) (Q99816 whole entry, looked up, the tested form may be a part): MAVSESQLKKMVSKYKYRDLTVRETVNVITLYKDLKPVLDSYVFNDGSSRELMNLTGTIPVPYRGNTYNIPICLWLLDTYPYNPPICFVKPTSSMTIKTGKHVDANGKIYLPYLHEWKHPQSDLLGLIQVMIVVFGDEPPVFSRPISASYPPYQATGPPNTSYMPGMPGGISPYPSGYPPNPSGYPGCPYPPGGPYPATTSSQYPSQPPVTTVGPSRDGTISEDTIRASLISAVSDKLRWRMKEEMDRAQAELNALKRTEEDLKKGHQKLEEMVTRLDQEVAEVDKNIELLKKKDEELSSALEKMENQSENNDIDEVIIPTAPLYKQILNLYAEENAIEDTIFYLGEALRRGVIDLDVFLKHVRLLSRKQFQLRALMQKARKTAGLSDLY
Outline: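 Fluorescence polarization of 50 nM FITC-PTAP peptide bound to 10 uM Tsg101 binding domain was read after 20 min room-temperature incubation with compounds, in 10 mM HEPES pH 7.5, 0.15 M NaCl, 0.01% Tween 20.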

[16] = biological target: Beta-2 adrenergic receptor (Homo sapiens) (UniProt P07550); assay: qHTS validation assay of beta-arrestin-biased ligands of beta2-adrenergic receptor (AID 485366)
Chain of Beta-2 adrenergic receptor (Homo sapiens) (P07550 whole entry, looked up): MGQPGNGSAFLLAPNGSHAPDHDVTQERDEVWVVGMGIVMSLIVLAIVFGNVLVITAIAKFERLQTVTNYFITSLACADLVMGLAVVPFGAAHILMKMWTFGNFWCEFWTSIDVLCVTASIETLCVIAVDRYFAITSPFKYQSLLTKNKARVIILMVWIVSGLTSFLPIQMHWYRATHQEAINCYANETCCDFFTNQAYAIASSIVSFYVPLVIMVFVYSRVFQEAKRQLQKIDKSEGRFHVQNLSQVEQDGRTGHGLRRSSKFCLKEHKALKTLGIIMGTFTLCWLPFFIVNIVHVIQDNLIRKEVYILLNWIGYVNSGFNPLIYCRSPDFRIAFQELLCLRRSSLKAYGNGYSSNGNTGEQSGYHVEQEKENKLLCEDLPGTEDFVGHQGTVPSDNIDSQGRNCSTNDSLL
Outline: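 Luminescence from a tTA-responsive luciferase, induced when recombinant beta-arrestin is recruited to recombinant beta2-AR, served as the agonism signal. Cells were exposed to compound for 18 hr at 37 degrees C; titrations spanned up to 46 microM.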

[17] = biological target: ATP-dependent 6-phosphofructokinase (Trypanosoma brucei brucei) (UniProt O15648); assay: qHTS Validation Assay to Find Inhibitors of T. brucei phosphofructokinase (AID 485368); details: T. brucei PFK enzyme assay, qHTS 7-point titration; at 57.5 µM (top of the series)
Chain of ATP-dependent 6-phosphofructokinase (Trypanosoma brucei brucei) (O15648 whole entry, looked up): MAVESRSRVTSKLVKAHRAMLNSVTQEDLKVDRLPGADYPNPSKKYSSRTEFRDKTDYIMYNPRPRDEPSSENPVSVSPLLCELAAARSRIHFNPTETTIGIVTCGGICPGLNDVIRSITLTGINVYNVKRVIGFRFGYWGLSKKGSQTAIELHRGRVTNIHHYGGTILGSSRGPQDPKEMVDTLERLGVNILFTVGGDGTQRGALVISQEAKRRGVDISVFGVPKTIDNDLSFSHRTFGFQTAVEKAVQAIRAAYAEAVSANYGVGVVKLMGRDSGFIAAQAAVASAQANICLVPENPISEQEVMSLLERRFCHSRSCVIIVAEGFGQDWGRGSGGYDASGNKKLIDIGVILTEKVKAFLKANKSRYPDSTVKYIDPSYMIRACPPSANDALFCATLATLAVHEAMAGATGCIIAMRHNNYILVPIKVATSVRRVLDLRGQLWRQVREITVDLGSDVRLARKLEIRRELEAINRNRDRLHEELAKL
Outline: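 Activity was normalized between 1x (1.25 nM) PFK wells as no inhibition and enzyme-free wells as full inhibition, from luminescence after ADP-Glo detection of ADP made from 0.5 mM F6P and 0.1 mM ATP over 45 min.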

[18] = biological target: Thioredoxin reductase 1, cytoplasmic (Rattus norvegicus) (UniProt O89049); assay: qHTS Assay for Substrates of Mammalian Selenoprotein Thioredoxin Reductase 1 (TrxR1) (AID 488772);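 note: NADPH fluorescence in the first read after selenite addition and not the 8 min delta; a drop in NADPH fluorescence below the no-compound background marks a TrxR1 substrate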
Chain of Thioredoxin reductase 1, cytoplasmic (Rattus norvegicus) (O89049 whole entry, looked up): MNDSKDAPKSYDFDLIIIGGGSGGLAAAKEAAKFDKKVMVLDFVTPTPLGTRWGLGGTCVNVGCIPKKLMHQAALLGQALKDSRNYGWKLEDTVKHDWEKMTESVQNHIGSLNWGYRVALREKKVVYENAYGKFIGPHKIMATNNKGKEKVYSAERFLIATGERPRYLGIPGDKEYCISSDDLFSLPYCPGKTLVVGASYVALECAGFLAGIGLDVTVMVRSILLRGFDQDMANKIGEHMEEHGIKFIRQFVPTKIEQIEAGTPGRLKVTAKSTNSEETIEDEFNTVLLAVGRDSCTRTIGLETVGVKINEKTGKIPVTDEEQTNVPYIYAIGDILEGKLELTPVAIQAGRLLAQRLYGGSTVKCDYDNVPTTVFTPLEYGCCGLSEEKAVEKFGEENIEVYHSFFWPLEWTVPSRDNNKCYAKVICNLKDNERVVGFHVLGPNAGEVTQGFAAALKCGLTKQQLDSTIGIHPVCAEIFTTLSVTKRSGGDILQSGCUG
Outline: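 Quantitative HTS in Tris-HCl buffer at pH 7.5 with EDTA and Tween-20, using rat TrxR1, 400 uM NADPH and 400 uM selenite (final). A fall in initial NADPH fluorescence relative to background marked substrate behaviour.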

[19] = biological target: Thioredoxin reductase 1, cytoplasmic (Rattus norvegicus) (UniProt O89049); assay: qHTS Assay for Inhibitors of Mammalian Selenoprotein Thioredoxin Reductase 1 (TrxR1) (AID 488773);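 note: drop in NADPH fluorescence over an 8 min run after selenite addition; nearly all actives have a fitted effect of over 40% in size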
Outline: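 Steps: enzyme (90 nM) plus NADPH (400 uM final), 5 min at ~22 deg C; compound added, 15 min; selenite (400 uM final) added; fluorescence followed for 8 min. Concentration-response curves derived from the normalized delta values.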

[20] = biological target: Flap endonuclease 1 (Homo sapiens) (UniProt P39748); assay: qHTS Validation Assay for the Inhibitors of Human Flap endonuclease 1 (FEN1) (AID 488816)
Outline: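 FEN1, dispensed as a 10 nM reagent, was preincubated with pin-transferred compounds for 15 min at room temperature before substrate was added (50 nM final). Plates were read at 0 and 15 min, and a four-parameter Hill equation was fitted to the concentration-response data.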

Measured: Potency

CC[C@H](CO)Nc1nc(NCc2ccccc2)c2ncn(C(C)C)c2n1
inactive: [1] | [2] | [5]
active: [3] 1.04 µM | [4] 4.65 µM

O=c1c2ccccc2nc2n1CCc1c-2[nH]c2ccccc12
active: [7] 12.6 µM
inactive: [6] | [8] | [1] | [9] | [10] | [11] | [12] | [13] | [14] | [15] | [16] | [17] | [18] | [19] | [20] | [5]
